Among the data in PubChem BioAssay (EPA / NIEHS) are outcome and AC50 values, retold here.

Several values for one entry are separate records, joined by “and”; a condition that tells them apart may be missing. Equal entries are not always repeated. Where a structure was tested more than once in an assay, its records may differ in their call. Activity calls are given as the source filed them. Rule for the calls: active = hit-call score of the fitted dose curve at least 0.9, where 1 is the maximum; inactive = score below 0.9.

Read-out in assay [1]: Monokine induced gamma interferon (MIG), CXCL9 (gene 4283)
The assay can be described thus: BSK_hDFCGF_MIG: BioMAP Diversity Plus: hDFCGF Assay for Monokine induced gamma interferon (MIG) Biomarker Activity (AID 2283063). The note with it: primary human foreskin fibroblasts; actives raise or lower the signal. The method in brief:
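Human primary foreskin fibroblasts in the hDFCGF system, exposed to test chemical for 24 h; MIG measured by ELISA. Bidirectional curve fitting against DMSO negative control as activity baseline.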

Read-out in assay [2]: Matrix Metallopeptidase 1 (MMP1), MMP1 (gene 4312)
The experiment in a line: BSK_hDFCGF_MMP1: BioMAP Diversity Plus: hDFCGF Assay for Matrix Metallopeptidase 1 (MMP1) Biomarker Activity (AID 2283064). The note with it: primary human foreskin fibroblasts; actives raise or lower the signal. The method in brief: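 hDFCGF primary fibroblasts (human foreskin); chemical added; 24 h; MMP1 by ELISA; bidirectional fit vs DMSO.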

Read-out in assay [3]: Vascular cell adhesion molecule 1 (VCAM1), VCAM1 (gene 7412)
The assay can be described thus: BSK_hDFCGF_VCAM1: BioMAP Diversity Plus: hDFCGF Assay for Vascular cell adhesion molecule 1 (VCAM1) Biomarker Activity (AID 2283065).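 For AC50: VCAM-1 protein level quantified by ELISA after 24 h chemical exposure.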 The settings on record: primary human foreskin fibroblasts; actives raise or lower the signal. The method in brief: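 ELISA readout of VCAM-1 on human dermal fibroblast primary cultures, 24 h after chemical exposure. Gain or loss of signal fitted in both directions against DMSO baseline.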

Read-out in assay [4]: Plasminogen activator inhibitor-1 (PAI1), SERPINE1 (gene 5054)
The experiment in a line: BSK_hDFCGF_PAI1: BioMAP Diversity Plus: hDFCGF Assay for Plasminogen activator inhibitor-1 (PAI1) Biomarker Activity (AID 2283066). The note with it: primary human foreskin fibroblasts; actives raise or lower the signal. The method in brief: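 Primary dermal fibroblasts (human foreskin), hDFCGF system; compound 24 h; PAI-1 by ELISA; bidirectional fit vs DMSO control.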

Read-out in assay [5]: Intercellular Adhesion Molecule 1 (ICAM1), ICAM1 (gene 3383)
The assay can be described thus: BSK_KF3CT_ICAM1: BioMAP Diversity Plus: KF3CT Assay for Intercellular Adhesion Molecule 1 (ICAM1) Biomarker Activity (AID 2283067). The note with it: primary human keratinocytes with fibroblasts; actives raise or lower the signal. The method in brief:
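Cell-surface ICAM-1 was measured by ELISA 24 h after dosing primary human skin keratinocytes co-cultured with fibroblasts. Parallel SRB staining tracked overt cytotoxicity. Gain or loss of signal was fitted relative to DMSO.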

Read-out in assay [6]: Interferon-gamma inducible Protein 10 (IP10), CXCL10 (gene 3627)
The experiment in a line: BSK_KF3CT_IP10: BioMAP Diversity Plus: KF3CT Assay for Interferon-gamma inducible Protein 10 (IP10) Biomarker Activity (AID 2283068). The note with it: primary human keratinocytes with fibroblasts; actives raise or lower the signal. The method in brief: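 Human keratinocyte plus foreskin fibroblast primary co-culture exposed to test chemical for 24 h; IP-10 measured by ELISA. Concentration-response fitted bidirectionally against DMSO control as baseline.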

Assay [7] is described as follows: BSK_KF3CT_SRB: Viability Assessment in the BioMAP Diversity Plus: KF3CT Assay (AID 2283069).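 Note: total protein by sulforhodamine B staining as a cytotoxicity measure; read 24 h after compound addition.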 The settings on record: primary human keratinocytes with fibroblasts. The gist of the method: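 Keratinocytes co-cultured with foreskin fibroblasts (human primary); chemical added, 24 h; fix 10% TCA, stain 0.1% SRB, A560. Bidirectional fit vs DMSO.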
Read-out in assay [8]: Interleukin-1 alpha (IL1a), IL1A (gene 3552)
The experiment in a line: BSK_KF3CT_IL1a: BioMAP Diversity Plus: KF3CT Assay for Interleukin-1 alpha (IL1a) Biomarker Activity (AID 2283070). The settings on record: primary human keratinocytes with fibroblasts; actives raise or lower the signal. The gist of the method: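 Chemicals were dosed onto co-cultured human keratinocytes and foreskin fibroblasts, IL-1a was quantified by ELISA at 24 h, and activity was fitted in both directions relative to DMSO controls.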

Read-out in assay [9]: TIMP metallopeptidase inhibitor 2 (TIMP2), TIMP2 (gene 7077)
The experiment in a line: BSK_KF3CT_TIMP2: BioMAP Diversity Plus: KF3CT Assay for TIMP metallopeptidase inhibitor 2 (TIMP2) Biomarker Activity (AID 2283071). The settings on record: primary human keratinocytes with fibroblasts; actives raise or lower the signal. The gist of the method: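 Cells: human keratinocytes co-cultured with foreskin fibroblasts. Treat with chemical, 24 h. Measure TIMP-2 by ELISA; fit curves bidirectionally vs DMSO baseline.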

Read-out in assay [10]: Transforming growth factor beta 1 (TGFb1), TGFB1 (gene 7040)
The assay can be described thus: BSK_KF3CT_TGFb1: BioMAP Diversity Plus: KF3CT Assay for Transforming growth factor beta 1 (TGFb1) Biomarker Activity (AID 2283072). The note with it: primary human keratinocytes with fibroblasts; actives raise or lower the signal. The method in brief:
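Primary human skin cells (keratinocytes, foreskin fibroblasts) were co-cultured, exposed to test chemical and sampled at 24 h. TGF-b1 levels were measured by ELISA and fitted bidirectionally relative to DMSO.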

With `OCC(F)(F)C(F)(F)C(F)(F)C(F)(F)C(F)(F)C(F)(F)C(F)(F)C(F)(F)C(F)(F)C(F)(F)C(F)(F)F`, the outcome in assay [1], in assay [2], in [3], in [4], in assay [5] and in assay [6] was inactive. The result in assay [7], in [8] and in [9] was inactive. For the same compound, in assay [3], the half-maximal activity concentration (AC50) (as a rule, the concentration at which the activity in the assay is half-maximal) was 0.189 µM (active).

Regarding `Oc1c(Cl)cc(Cl)cc1Sc1cc(Cl)cc(Cl)c1O`, the AC50 is 2.22 µM (active) in assay [1]; 2.14 µM (active) and 2.37 µM (active) in assay [2]; 1.43 µM (active) and 1.52 µM (active) in assay [3]; 1.23 µM (active) and 1.32 µM (active) in [4]; 3.11 µM (active) and 3.28 µM (active) in [5]; 2.75 µM (active) and 2.98 µM (active) in [6]. Also, the AC50 in assay [8] was 2.22 µM (active) and 2.17 µM (active); in [9], 1.96 µM (active) and 2.15 µM (active). Moreover, the outcome in assay [7] was inactive.

Regarding `O=C(O)CCC(F)(F)C(F)(F)C(F)(F)C(F)(F)C(F)(F)F`, the result in [1], in [2], in [3], in [4], in [5] and in assay [6] was inactive. Further, the outcome in [7], in assay [8] and in assay [9] was inactive. In addition, the half-maximal activity concentration (AC50) in [2] is 13.8 µM (active).

As for `O=C(O)CCC(F)(F)C(F)(F)C(F)(F)C(F)(F)C(F)(F)C(F)(F)F`, the result in assay [1], in [2], in assay [3], in assay [4], in [5] and in assay [6] was inactive. In addition, the result in [7], in [8] and in assay [9] was inactive.

For `O=C(NO)c1ccccc1`, the outcome in [1], in assay [2], in assay [3], in assay [4], in assay [5] and in [6] was inactive. Further, the outcome in assay [7], in assay [8], in assay [9] and in assay [10] was inactive.

For `C=CC(C)(CCC=C(C)C)OC(C)=O` (centres undefined), the outcome in assay [1], in assay [2], in assay [3], in assay [5], in assay [6] and in assay [7] was inactive. The outcome in [8] and in assay [10] was inactive. The AC50 in [4] was 29.8 µM (active); in assay [9] it was 32 µM (active).

`CC(C)(C)c1ccc(O)c(O)c1`: the AC50 is 31.2 µM (active) in assay [1]; 30.6 µM (active) in [2]; 15.5 µM (active) in assay [3]; 5.79 µM (active) in assay [5]; 33.8 µM (active) in [6]; 13 µM (active) in assay [8]. Moreover, the outcome in assay [4], in [7], in [9] and in assay [10] was inactive.

For the compound `CCCCCc1ccc(O)cc1`, the AC50 in assay [1] was 31.3 µM (active); in assay [2], 20 µM (active); in assay [3], 15.2 µM (active); in assay [4] it was 28.5 µM (active); in [5] it was 27.6 µM (active); in assay [6] it was 29.2 µM (active). In addition, the concentration at half-maximal activity (AC50) was 12.4 µM (active) in assay [7], 20 µM (active) in assay [8], 10.4 µM (active) in [9] and 5.62 µM (active) in [10].

As for `Cc1cccc2c1ccc1ccccc12`, the outcome in [1], in assay [2], in [3], in [4], in assay [5] and in [6] was inactive. The outcome in [7], in assay [8], in [9] and in [10] was inactive.

For `O=C(CC(=O)C(F)(F)C(F)(F)C(F)(F)F)c1cccs1`, the AC50 is 7.78 µM (active) in assay [1] and 7.77 µM (active) in assay [2]. Besides, the outcome in assay [1], in assay [2], in assay [3], in assay [4], in assay [5] and in assay [6] was inactive. Further, the outcome in assay [7], in [8] and in assay [9] was inactive.

On to `OCCN1CN(CCO)CN(CCO)C1`, for which the AC50 is 20 µM (active) in assay [1]; 15.5 µM (active) in assay [3]; 20 µM (active) in assay [5]; 5.9 µM (active) in [8]; 3.97 µM (active) in assay [10]. The outcome in [2], in assay [4], in assay [6], in [7] and in [9] was inactive.

Turning to `CN(C)CCOC(c1ccccc1)c1ccccc1`, the outcome in [1], in assay [2], in [3], in [4], in assay [5] and in assay [6] was inactive. Besides, the outcome in assay [7], in [8], in [9] and in [10] was inactive.

As for `O=C1c2ccc(O)c(O)c2C(=O)c2c(O)ccc(O)c21`, the result in assay [1], in assay [2], in assay [3], in [4], in [5] and in assay [6] was inactive. Moreover, the result in [7], in assay [8], in [9] and in assay [10] was inactive.

Turning to `O=C1NS(=O)(=O)c2ccccc21`, the outcome in assay [1], in assay [2], in assay [3], in [4], in assay [5] and in assay [6] was inactive. In addition, the result in assay [7], in [8], in [9] and in assay [10] was inactive.

Consider `O=C1OC2(c3ccccc31)c1cc(I)c(O)c(I)c1Oc1c2cc(I)c(O)c1I`, for which the concentration at half-maximal activity (AC50) in assay [1] is 18.6 µM (active); in assay [2], 7.71 µM (active); in [3], 12 µM (active); in assay [4], 5.52 µM (active); in assay [5], 17.4 µM (active); in [6], 18.4 µM (active). Further, the values for the half-maximal activity concentration (AC50) in [8], in [9] and in [10] were 4.82 µM (active), 2.44 µM (active) and 3.45 µM (active), respectively. Also, in assay [7], the result was inactive.

For the compound `C=CC(=C)CC/C=C(\C)CCC=C(C)C`, the result in [1], in assay [2], in assay [3], in assay [4], in [5] and in assay [6] was inactive. Besides, the outcome in [7], in [8], in assay [9] and in [10] was inactive.
